Results taken from PubChem BioAssay (NCI).
“And” between values parts separate entries of the source, which are not always exact repeats. Identical values can stand only once. The panel holds about 83,000 compounds, 20% with a hit somewhere; the sample as a whole holds those more often.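 Cell lines were cultured in 96-well plates, exposed to a single compound concentration, and assessed for percent growth 48 hours later.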 The source made the active and inactive calls. The calls were made as follows: active = growth percent below 10; inactive = the rest.

Assays:
Experiment in all cases: NCI-60 one-dose screen, 48 h (100 = growth as untreated, 0 = no growth, -100 = all killed)
NCI-H23 lung = system: NCI-H23 lung
NCI-H226 lung = system: NCI-H226 lung
NCI-H322M lung = system: NCI-H322M lung
HOP-62 NSCLC = system: HOP-62 NSCLC
NCI-H460 lung = system: NCI-H460 lung
HOP-92 NSCLC = system: HOP-92 NSCLC
NCI-H522 lung = system: NCI-H522 lung
A549/ATCC NSCLC = system: A549/ATCC NSCLC
786-0 renal = system: 786-0 renal
COLO 205 colon = system: COLO 205 colon
DU-145 prostate = system: DU-145 prostate
K-562 leukemia = system: K-562 leukemia
MALME-3M melanoma = system: MALME-3M melanoma
MDA-MB-231 breast = system: MDA-MB-231 breast
RXF 393 renal = system: RXF 393 renal
SF-268 CNS = system: SF-268 CNS
SF-295 CNS = system: SF-295 CNS
SF-539 CNS = system: SF-539 CNS
UACC-257 melanoma = settings: 10 µM unless noted
M14 melanoma = system: M14 melanoma

N#CC1C(=O)SC2c3ccccc3C(=O)c3ccccc3C12 (centres undefined)
growth (NCI-H23 lung; 10 µM unless noted): 104% (inactive)
growth (NCI-H226 lung; 10 µM unless noted): 94.8% (inactive)
growth (NCI-H322M lung; 10 µM unless noted): 98.8% (inactive)
growth (HOP-62 NSCLC; 10 µM unless noted): 96.1% (inactive)
growth (NCI-H460 lung; 10 µM unless noted): 96.9% (inactive)
growth (HOP-92 NSCLC; 10 µM unless noted): 71.8% (inactive)
growth (NCI-H522 lung; 10 µM unless noted): 94.9% (inactive)
growth (A549/ATCC NSCLC; 10 µM unless noted): 84.9% (inactive)
growth (786-0 renal; 10 µM unless noted): 96.8% (inactive)
growth (COLO 205 colon; 10 µM unless noted): 107% (inactive)
growth (DU-145 prostate; 10 µM unless noted): 107% (inactive)
growth (K-562 leukemia; 10 µM unless noted): 94.9% (inactive)
growth (MALME-3M melanoma; 10 µM unless noted): 101% (inactive)
growth (MDA-MB-231 breast; 10 µM unless noted): 98% (inactive)
growth (RXF 393 renal; 10 µM unless noted): 101% (inactive)
growth (SF-268 CNS; 10 µM unless noted): 101% (inactive)
growth (SF-295 CNS; 10 µM unless noted): 113% (inactive)
growth (SF-539 CNS; 10 µM unless noted): 114% (inactive)
growth (UACC-257 melanoma): 101% (inactive)
growth (M14 melanoma; 10 µM unless noted): 109% (inactive)

COc1cc(NS(C)(=O)=O)ccc1Nc1c2ccccc2nc2ccccc12
growth (NCI-H23 lung; 2.5 µM): 8.63% (active)
growth (NCI-H23 lung; 10 µM): -3.53% (active) [middle of 4 runs]
growth (NCI-H226 lung; 10 µM unless noted): -8.63% [2.5 µM] (active)
growth (NCI-H322M lung; 10 µM unless noted): 83.9% [2.5 µM] (inactive)
growth (HOP-62 NSCLC; 10 µM unless noted): 18.2% [2.5 µM] (inactive)
growth (NCI-H460 lung; 10 µM unless noted): 4.6% [2.5 µM] (active)
growth (HOP-92 NSCLC; 2.5 µM): 9.79% (active)
growth (HOP-92 NSCLC; 10 µM): 42.5% (inactive) and 10.3% (inactive)
growth (NCI-H522 lung; 2.5 µM): 43% (inactive)
growth (NCI-H522 lung; 10 µM): -47.9% (active) and 4% (active) and 37.2% (inactive)
growth (A549/ATCC NSCLC; 2.5 µM): 28.1% (inactive)
growth (A549/ATCC NSCLC; 10 µM): 12.9% (inactive) [middle of 4 runs]
growth (786-0 renal; 10 µM unless noted): -3.06% [2.5 µM] (active)
growth (COLO 205 colon; 10 µM unless noted): 39.7% [2.5 µM] (inactive)
growth (DU-145 prostate; 10 µM unless noted): -34.4% [2.5 µM] (active)
growth (K-562 leukemia; 2.5 µM): 29.2% (inactive)
growth (K-562 leukemia; 10 µM): 0.97% (active) and 16.8% (inactive) and 23.4% (inactive)
growth (MALME-3M melanoma; 2.5 µM): 43.4% (inactive)
growth (MALME-3M melanoma; 10 µM): -25.4% (active) and 20.4% (inactive) and 25.4% (inactive)
growth (MDA-MB-231 breast; 10 µM unless noted): 98.2% [2.5 µM] (inactive)
growth (RXF 393 renal; 10 µM unless noted): 6.88% [2.5 µM] (active)
growth (SF-268 CNS; 2.5 µM): 35.1% (inactive)
growth (SF-268 CNS; 10 µM): 25.1% (inactive) [middle of 4 runs]
growth (SF-295 CNS; 10 µM unless noted): 3.7% [2.5 µM] (active)
growth (SF-539 CNS; 10 µM unless noted): -34.3% [2.5 µM] (active)
growth (UACC-257 melanoma): 5.31% [2.5 µM] (active)
growth (M14 melanoma; 10 µM unless noted): 8.39% (active) [middle of 4 runs]

COc1ccc(-c2cscc2N)cc1
growth (NCI-H23 lung; 10 µM): 79.4% (inactive)
growth (NCI-H23 lung; 100 µM): 74.2% (inactive)
growth (NCI-H226 lung; 10 µM): 106% (inactive)
growth (NCI-H226 lung; 100 µM): 86.6% (inactive)
growth (NCI-H322M lung; 10 µM): 95.6% (inactive)
growth (NCI-H322M lung; 100 µM): 73.9% (inactive)
growth (HOP-62 NSCLC; 10 µM): 55.8% (inactive)
growth (HOP-62 NSCLC; 100 µM): 57.6% (inactive)
growth (NCI-H460 lung; 10 µM): 83.5% (inactive)
growth (NCI-H460 lung; 100 µM): 33.8% (inactive)
growth (HOP-92 NSCLC; 10 µM unless noted): 68.7% [100 µM] (inactive)
growth (NCI-H522 lung; 10 µM unless noted): 34.8% [100 µM] (inactive)
growth (A549/ATCC NSCLC; 10 µM): 76.7% (inactive)
growth (A549/ATCC NSCLC; 100 µM): 46.1% (inactive)
growth (786-0 renal; 10 µM): 98.6% (inactive)
growth (786-0 renal; 100 µM): 37.1% (inactive)
growth (COLO 205 colon; 10 µM): 78% (inactive)
growth (COLO 205 colon; 100 µM): -68.1% (active)
growth (DU-145 prostate; 10 µM): 83.3% (inactive)
growth (DU-145 prostate; 100 µM): 69.8% (inactive)
growth (K-562 leukemia; 10 µM): 54.4% (inactive)
growth (K-562 leukemia; 100 µM): 22.9% (inactive)
growth (MALME-3M melanoma; 10 µM): 138% (inactive)
growth (MALME-3M melanoma; 100 µM): 66.9% (inactive)
growth (MDA-MB-231 breast; 10 µM): 55.3% (inactive)
growth (MDA-MB-231 breast; 100 µM): 50.8% (inactive)
growth (RXF 393 renal; 10 µM): 106% (inactive)
growth (RXF 393 renal; 100 µM): 89.5% (inactive)
growth (SF-268 CNS; 10 µM): 91% (inactive)
growth (SF-268 CNS; 100 µM): 41.3% (inactive)
growth (SF-295 CNS; 10 µM): 54.1% (inactive)
growth (SF-295 CNS; 100 µM): 40.9% (inactive)
growth (SF-539 CNS; 10 µM): 78.7% (inactive)
growth (SF-539 CNS; 100 µM): 44.3% (inactive)
growth (UACC-257 melanoma): 41.2% [100 µM] (inactive)
growth (M14 melanoma; 10 µM): 76.1% (inactive)
growth (M14 melanoma; 100 µM): 43.4% (inactive)

CNc1ccc2c(c1)c1ccccc1n2C
growth (NCI-H23 lung; 10 µM unless noted): 85.2% (inactive)
growth (NCI-H226 lung; 10 µM unless noted): 101% (inactive)
growth (NCI-H322M lung; 10 µM unless noted): 98.4% (inactive)
growth (HOP-62 NSCLC; 10 µM unless noted): 100% (inactive)
growth (NCI-H460 lung; 10 µM unless noted): 108% (inactive)
growth (HOP-92 NSCLC; 10 µM unless noted): 99.5% (inactive)
growth (NCI-H522 lung; 10 µM unless noted): 92.4% (inactive)
growth (A549/ATCC NSCLC; 10 µM unless noted): 105% (inactive)
growth (786-0 renal; 10 µM unless noted): 105% (inactive)
growth (COLO 205 colon; 10 µM unless noted): 111% (inactive)
growth (DU-145 prostate; 10 µM unless noted): 102% (inactive)
growth (K-562 leukemia; 10 µM unless noted): 105% (inactive)
growth (MALME-3M melanoma; 10 µM unless noted): 106% (inactive)
growth (MDA-MB-231 breast; 10 µM unless noted): 98.5% (inactive)
growth (RXF 393 renal; 10 µM unless noted): 113% (inactive)
growth (SF-268 CNS; 10 µM unless noted): 95.1% (inactive)
growth (SF-295 CNS; 10 µM unless noted): 98.7% (inactive)
growth (SF-539 CNS; 10 µM unless noted): 98.1% (inactive)
growth (UACC-257 melanoma): 107% (inactive)
growth (M14 melanoma; 10 µM unless noted): 116% (inactive)

Cc1c2ccccc2c(C)c2c1ccc1ccccc12
growth (NCI-H23 lung; 10 µM unless noted): 81.6% (inactive)
growth (NCI-H226 lung; 10 µM unless noted): 100% (inactive)
growth (NCI-H322M lung; 10 µM unless noted): 90.8% (inactive)
growth (HOP-62 NSCLC; 10 µM unless noted): 95.1% (inactive)
growth (NCI-H460 lung; 10 µM unless noted): 87.6% (inactive)
growth (HOP-92 NSCLC; 10 µM unless noted): 88.6% (inactive)
growth (NCI-H522 lung; 10 µM unless noted): 79.5% (inactive)
growth (A549/ATCC NSCLC; 10 µM unless noted): 78.4% (inactive)
growth (786-0 renal; 10 µM unless noted): 91.5% (inactive)
growth (COLO 205 colon; 10 µM unless noted): 94.6% (inactive)
growth (DU-145 prostate; 10 µM unless noted): 97.5% (inactive)
growth (K-562 leukemia; 10 µM unless noted): 85.1% (inactive)
growth (MALME-3M melanoma; 10 µM unless noted): 88.8% (inactive)
growth (MDA-MB-231 breast; 10 µM unless noted): 89.8% (inactive)
growth (RXF 393 renal; 10 µM unless noted): 96.3% (inactive)
growth (SF-268 CNS; 10 µM unless noted): 98.5% (inactive)
growth (SF-295 CNS; 10 µM unless noted): 96.9% (inactive)
growth (SF-539 CNS; 10 µM unless noted): 92.3% (inactive)
growth (UACC-257 melanoma): 94.7% (inactive)
growth (M14 melanoma; 10 µM unless noted): 86.8% (inactive)
